Compound activity from PubChem BioAssay.
Shown are actives, neighbours in structure and some others; about 4% of the full set was active somewhere.
ERAP1 inh: human ERAP1 aminopeptidase inhibitors, primary screen, biochemical, single point, plate reader. Endoplasmic reticulum aminopeptidase 1 (Homo sapiens), Q9NZ08. recombinant ERAP1, Leu-AMC fluorescence, 60 min. inhibition, % at 10.7 µM. actives 0.15% (n = 340,000);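 active = mean replicate inhibition of at least 30%, or all replicates individually reaching that 30% level; inactive = mean below 30% and not every replicate reaching it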
DENV2 CPE rescue: inhibitors of DENV2 cytopathic effect, primary screen, cell-based, plate reader, single concentration. DENV2-infected cells, cytopathic effect rescue. CPE inhibition, % at 9.99 µM. actives 1.7% (n = 350,000). AID 651640, 2012; in the data active = CPE inhibition above about 20%, passing the limit was not always enough; inconclusive = no clear call, values can overlap the other calls; tested in BHK-21 cells
MLL AF4-AF9 inh: inhibitors of AF4 peptide binding to AF9, primary screen, biochemical, AlphaScreen, biotin-AF4 peptide, FLAG-AF9, single point; Protein AF-9 (Homo sapiens), P42568; inhibition, % at 10 µM; actives 0.47% (n = 350,000); AID 651704, 2012;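 active = every replicate reaching a set inhibition limit, whatever the replicate mean, cut at about 25% in these data; inconclusive = mean inhibition reaches that limit but some replicates miss it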
Target sequence (P42568 whole entry, looked up): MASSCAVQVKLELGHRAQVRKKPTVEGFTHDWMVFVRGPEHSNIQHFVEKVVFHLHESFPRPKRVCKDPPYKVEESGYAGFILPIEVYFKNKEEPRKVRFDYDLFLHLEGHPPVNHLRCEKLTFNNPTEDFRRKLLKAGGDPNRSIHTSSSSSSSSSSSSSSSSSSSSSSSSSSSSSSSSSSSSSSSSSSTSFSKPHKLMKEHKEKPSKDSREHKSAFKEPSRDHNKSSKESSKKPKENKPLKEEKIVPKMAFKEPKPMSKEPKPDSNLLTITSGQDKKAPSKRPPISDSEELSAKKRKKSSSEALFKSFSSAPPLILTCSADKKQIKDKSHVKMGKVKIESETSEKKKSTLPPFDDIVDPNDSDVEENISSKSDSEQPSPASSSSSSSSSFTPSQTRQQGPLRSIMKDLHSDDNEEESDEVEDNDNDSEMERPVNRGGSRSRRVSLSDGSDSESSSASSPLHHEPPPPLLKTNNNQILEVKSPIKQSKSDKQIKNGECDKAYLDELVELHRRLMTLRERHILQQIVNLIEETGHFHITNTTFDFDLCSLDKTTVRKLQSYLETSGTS
FGF22 binding: binders of human FGF22 protein, primary screen, FGF22 synaptogenesis inhibitor project, biophysical, thermal shift, single point; Fibroblast growth factor 22 (Homo sapiens), Q9HCT0; recombinant FGF22 thermal shift, SYPRO orange fluorescence; percent of sucrose octasulfate shift, DMSO zero; activity (Tm shift, normalised), % at 9.99 µM; actives 1.5% (n = 340,000); AID 651658, 2012;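 active = mean Tm shift, scaled 0 neutral to 100 positive control, at about 1.3% or above, every replicate too, limit read from the data; inconclusive = no clear call, values can overlap the other calls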
RAD52 inh: RAD52 DNA annealing inhibitors, primary screen, biochemical, FRET, single point, set 2 | DNA repair protein RAD52 homolog (Homo sapiens), P43351 | recombinant RAD52 DNA annealing, FRET fluorescence | inhibition, % at 18.7 µM | actives 0.46% (n = 360,000);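 active = every replicate showing at least 50% inhibition; inconclusive = mean inhibition at least 50% but not in every replicate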
RAD52 DNA ctr: DNA-binding compounds via dye displacement, dose response, artefact control for RAD52 inhibitor project, biochemical, fluorescence polarization, cherry-pick; shares compounds with RAD52 inh; Salmon sperm DNA/acridine orange FP displacement; AC50, µM; actives 8% (n = 1,000); AID 652128, 2013;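 active = fitted half-maximal concentration for signal loss at or below twice the highest dose tested, in every separate run, actives reach about 64 µM in these data; inconclusive = runs disagree, or flat partial signal loss, or poor fit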
Of the large screens only hits and unclear results are named; the others gave an inactive call (follow-up assays come after a bar, where shown).

CN(C)c1ccc(NC(=O)C[n+]2ccccc2)cc1	none | RAD52 DNA ctr inactive
CCCn1c(SCCN2CCOCC2)nc2c1c(=O)n(C)c(=O)n2C	none
CO[C@H]1CN(C)C(=O)c2ccc(NC(C)=O)cc2OC[C@H](C)N(CC2CC2)C[C@H]1C	none
Nc1cc2ccncc2c2ccccc12	RAD52 inh 59.8 | RAD52 DNA ctr inactive
CCC(=O)N[C@@H]1CC[C@@H](CC(=O)NCC2CCCCC2)O[C@H]1CO	none
O=C(C(O)c1ccccc1)N1CCN(S(=O)(=O)c2ccc(F)c(F)c2)CC1 (stereo not drawn)	none (no result: MLL AF4-AF9 inh)
COc1ccc(C)cc1Nc1n[n+](-c2ccccc2)c(-c2c(OC)ccc3ccccc23)s1	MLL AF4-AF9 inh 40.4, RAD52 inh 102.4 (no result: DENV2 CPE rescue) | RAD52 DNA ctr inactive
Nc1ccc(-c2cnc3ccccc3n2)cc1	none
CN(C)CCN(C(=O)c1ccc2ccccc2c1)c1nc2cc3c(cc2s1)OCO3	MLL AF4-AF9 inh inconclusive, RAD52 inh 67 | RAD52 DNA ctr inactive
Cc1cc(C)cc(NC(=S)NCc2cccn2C)c1	RAD52 inh 64.8 | RAD52 DNA ctr inactive
CCCOc1ccc(/C=N/Nc2cc(N3CCOCC3)ncn2)c(O)c1	MLL AF4-AF9 inh inconclusive
COc1ccc(NC(=O)N(C)C[C@@H]2OCCCC[C@@H](C)Oc3ccc(NC(=O)CCC(F)(F)F)cc3C(=O)N([C@@H](C)CO)C[C@H]2C)cc1	none
Cc1ccc(-c2csc(N(CCCN(C)C)C(=O)c3ccco3)n2)cc1	RAD52 inh 64 (no result: DENV2 CPE rescue) | RAD52 DNA ctr inactive
C[C@H](NC(=O)C[C@H]1C[C@H]2c3cc(NC(=O)C4CCOCC4)ccc3O[C@H]2[C@H](CO)O1)c1ccccc1	none
CCN(CC)CCNc1ccc(CO)c2oc3cc(Cl)ccc3c(=O)c12	DENV2 CPE rescue 64.0, RAD52 inh 56.6 | RAD52 DNA ctr inactive
Cc1cc(/C=C2\Sc3ccccc3N2C)cc(C)[n+]1CC1CCCO1 (stereo not drawn)	RAD52 inh 51 | RAD52 DNA ctr inactive
COc1ccc(-n2c(Cc3cc(=O)[nH]c(=O)[nH]3)nnc2SCC(=O)N2CCCC2)cc1	none (no result: ERAP1 inh)
C[C@@H]1CN([C@H](C)CO)C(=O)c2c(c3ccccc3n2C)-c2ccccc2CO[C@@H]1CN(C)C(=O)CCN(C)C	none (no result: ERAP1 inh)
C[C@H](CO)N1C[C@H](C)[C@@H](CN(C)Cc2ccc(Cl)c(Cl)c2)Oc2ccc(N(C)C)cc2C1=O	none
CN(C)c1ccnc(Nc2ccccc2)c1C#N	none
COc1ccccc1CN1[C@H](CO)[C@H]2c3ccccc3N(C(=O)c3cccnc3)C[C@H]21	none
Fc1ccccc1CNc1nc(NCC2CC2)nc2ccsc12	RAD52 inh 51 | RAD52 DNA ctr inactive
CCN(CC)CCNc1nc(-c2cccs2)c(CC(=O)O)s1	RAD52 inh 88 | RAD52 DNA ctr inactive
C[n+]1c2n(c3ccccc31)N=C(c1cc(C(C)(C)C)c(O)c(C(C)(C)C)c1)CS2	MLL AF4-AF9 inh 27, RAD52 inh 60 | RAD52 DNA ctr inactive
CN/C(=C/[N+](=O)[O-])NCCSCc1ccc(CN(C)C)o1	RAD52 inh 54.8 | RAD52 DNA ctr inactive
CN(C)CCNc1ccc(CO)c2oc3ccc(O)cc3c(=O)c12	RAD52 inh 80.9 | RAD52 DNA ctr 55.2µM
CC=Cc1ccc2n(c1=O)C[C@H]1[C@H](CO)[C@@H](C(=O)NCCN3CCCC3)N(C(=O)NC(C)C)[C@@H]21 (mixture of isomers)	none
Cc1ccc[n+](CC(=O)Nc2ccc(N(C)C)cc2)c1	RAD52 inh 78.4 | RAD52 DNA ctr inactive
CCCCCCCCCC[n+]1cccc2c3ccccc3ccc21	RAD52 inh 72.1 | RAD52 DNA ctr inactive
CC1(C)CC(N=c2cc(-c3ccccc3)oc3ccc(Cl)cc23)CC(C)(C)N1	RAD52 inh 101 | RAD52 DNA ctr 17µM
